Sampled rows, rich in hits. Any-hit rate of the full collection: about 8%.
TSHR antagonist – blocks TSH signaling through the human TSH receptor; P16473; TSHR-expressing cells, TSH-stimulated cAMP HTRF, 2 h; hits give low values; activity change, negative = inhibition, % at 11.5 µM; actives 0.2% (n = 330,000);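 active = activity change below a set negative limit, meaning inhibition stronger than a set level, cut at about -70% in these data; inconclusive = activity change between two set negative limits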
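Read-out is FRET at 665 nm (cryptate excitation 337 nm) from a cryptate-tagged anti-cAMP antibody, competed by cell cAMP against cAMP-d2. Compounds are tested on freshly harvested TSHR cells challenged with 4nM TSH (EC80) for 2 hours at 37 deg C.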
Coupling enz – coupling enzyme interference in Giardia aldolase counter-screen. coupling enzyme system counterscreen, AmpLite Red fluorescence. activity change, negative = inhibition, % at 58.2 µM, hits read low. actives 0.67% (n = 290,000). AID 2472; in the data active = activity change below about -30%
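Counterscreen of the coupled detection system alone, without aldolase: glyceraldehyde-3-phosphate coupling enzymes plus AmpLite Red readout. Compounds at 57.5 uM final, 10 min RT preincubation, 20 min RT reaction, fluorescence 525/598 nm.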
RORg inh – blocks mouse ROR gamma transcriptional activity; Potency, µM (titrated, usually from 53.6 µM), usual class: inhibitors; actives 5.4% (n = 310,000); Drosophila S2 Gal4-RORgamma UAS-luciferase reporter, 20 h; P51450; note: nearly all actives have a fitted effect of over 60% in size
Target sequence (P51450 whole entry, looked up, the tested form may be a part): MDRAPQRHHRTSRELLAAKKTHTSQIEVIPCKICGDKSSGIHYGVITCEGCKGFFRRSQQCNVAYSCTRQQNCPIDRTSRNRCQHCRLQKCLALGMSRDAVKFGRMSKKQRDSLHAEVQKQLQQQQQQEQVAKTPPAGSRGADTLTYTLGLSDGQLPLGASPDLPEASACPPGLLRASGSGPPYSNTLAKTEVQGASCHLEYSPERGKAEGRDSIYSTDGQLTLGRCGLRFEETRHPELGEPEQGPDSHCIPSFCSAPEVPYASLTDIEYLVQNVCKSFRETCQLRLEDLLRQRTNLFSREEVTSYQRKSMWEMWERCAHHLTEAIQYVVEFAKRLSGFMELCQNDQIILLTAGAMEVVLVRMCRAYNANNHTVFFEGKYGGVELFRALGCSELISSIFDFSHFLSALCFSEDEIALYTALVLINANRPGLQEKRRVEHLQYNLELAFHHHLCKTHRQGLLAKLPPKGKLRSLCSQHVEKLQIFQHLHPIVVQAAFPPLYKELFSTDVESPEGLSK
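Drosophila Schneider cells stably carrying a metallothionein-driven Gal4 DBD–ROR gamma fusion and a UAS-Photinus luciferase reporter were exposed to compound for 1 hr, then induced with copper sulfate (700 uM final) for 20 hr at ambient temperature before luminescence reading.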
ELG1 repair inh – ELG1-dependent DNA repair inhibition. AID 504467. Potency, µM (series often up to 46.1 µM), usual class: inhibitors. HEK293T ELG1-luciferase reporter, luminescence, 16 h; DNA damage induced by 5-fluorouridine. actives 2.3% (n = 330,000); note: nearly all actives have a fitted effect of over 55% in size
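Cells (2,000 per well) received 5-fluorouridine plus test compound or DMSO and were incubated 16 hr at 37 °C, 5% CO2. Luciferase activity was read by luminescence 30 min after ONE-Glo addition; signal suppression marked inhibition of damage-induced ELG1 function.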
VP16 counter – inhibits Gal4-VP16 luciferase reporter, ROR gamma counter-screen | Drosophila S2 Gal4-VP16 UAS-luciferase, luminescence, 20 h | Potency, µM (top dose mostly 53.6 µM), actives largely listed as inhibitors | actives 3.5% (n = 310,000);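 note: Gal4-VP16 expression switched on by copper sulfate through the metallothionein promoter; nearly all actives have a fitted effect of over 50% in size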
Hits are given with their value; i = inactive; ? = inconclusive; nt = not tested or not shown; [ ] = remark or other dose. Unless noted, calls come from the whole dose curve; as a rule, active = well fitted curve in the direction sought with a large enough effect; inconclusive = small, poorly fitted or top-dose-only effect, or another doubt; inactive = no such curve, though single readings can be large; an effect the other way counts as inactive or inconclusive.

SMILES	TSHR antagonist	Coupling enz	RORg inh	ELG1 repair inh	VP16 counter
COc1ccc(NC(=O)NNC(=O)c2ccc3ccccc3c2)cc1OC	i	nt	i	i	i
FC(F)(F)c1cc(CCN2C(=S)NC[C@@H]2CC2CCCCC2)cc(C(F)(F)F)c1	i	i	2.24µM	i	6.31µM
Cn1c(N)c(C(=O)COC(=O)c2cc(-c3ccco3)nc3ccccc23)c(=O)n(Cc2ccccc2)c1=O	i	i	i	i	i
CC(C)CC(c1nnnn1Cc1cccs1)N1CCN(c2nc3ccccc3s2)CC1 (stereo unspecified)	i	i	10µM	?	i
CCCCN(C)CCn1c(=S)[nH]c2ccc(N3CCOCC3)cc2c1=O	i	i	?	i	?
CCOc1ccc(C2C=C(c3ccc(C)cc3)Nc3ncnn32)cc1 (stereo unspecified)	i	i	11µM	?	i
CN(C)C(CNC(=O)c1ccc(C(F)(F)F)cc1)c1ccco1 (stereo unspecified)	i	nt	i	?	i
N[C@H](C(=O)O)[C@H](Cc1ccccc1)C(=O)O	i	nt	nt	nt	nt
C=CCN=C1NN=C(c2cc(C)n(CC=C)c2C)CS1	i	i	11µM	?	?
CCCN(CC(=O)Nc1ccccc1C)C(=O)c1ccc(N2CCCCCC2)c([N+](=O)[O-])c1	i	i	i	i	i
COc1ccc(NC(=S)NC(NC(=O)c2ccccc2Cl)C(Cl)(Cl)Cl)c([N+](=O)[O-])c1 (stereo unspecified)	i	i	?	?	i
O=C(NC1CCCCC1)C(=S)NCCc1ccccc1	i	i	i	?	i
O=C(N[C@H]1C/C=C\C[C@@H](CC(=O)N(CCO)Cc2ccccc2)C(=O)NC[C@H](c2ccccc2)OC1=O)OCC1c2ccccc2-c2ccccc21	i	nt	nt	?	nt
CCOC(=O)N1CCN(S(=O)(=O)c2ccc(C(=O)N(CCN(C)C)c3nc4ccc(Cl)cc4s3)cc2)CC1	i	nt	i	?	i
CS(=O)(=O)N1CCN(c2ccccc2NC(=O)c2ccc3c(c2)OCCO3)CC1	i	i	i	i	i
CC1Cc2cc(S(=O)(=O)N3CCC(C(=O)Nc4ccccn4)CC3)ccc2N1C(=O)C1CCC1 (stereo unspecified)	i	i	i	?	i
O=C(c1ccco1)N1CCN(c2nc3ccccc3c(=O)n2-c2ccccc2)CC1	i	i	i	20.6µM	?
CSc1cccc(N2CC(C(=O)Nc3cccc(S(=O)(=O)N4CCCC4)c3)CC2=O)c1 (stereo unspecified)	i	nt	nt	?	nt
Nc1ccc(-n2cc(-c3ccccc3)[nH]c2=S)cc1	i	i	8.9µM	?	?
COCCC(=O)N1CCC(C(=O)Nc2ccc(Oc3ccccc3)nc2)CC1	i	i	i	?	i
Cc1ccc(-c2cnc(N)n2C)cc1C	i	i	20µM	?	?
COc1ccc(/C=N/NC(=O)COc2cccc3ccccc23)c(C(=O)O)c1OC	i	i	i	i	?
O=c1[nH]sc2ccccc12	i	i	0.398µM	i	3.55µM
CC(C)(C)c1ccc(C(=O)NC(=S)Nc2ccc(N3CCOCC3)cc2)cc1	i	i	4.5µM	?	7.1µM
CCNC(=S)N/N=C/c1cc(C)ccc1C	i	i	1.78µM	i	2.51µM
SMILES	TSHR antagonist	Coupling enz	RORg inh	ELG1 repair inh	VP16 counter
CN1CCN(C(=S)NC(=O)/C=C/c2cccs2)CC1	i	i	10µM	?	?
NNC(=O)c1oc2nc(-c3cccs3)cc(-c3ccco3)c2c1N	i	i	i	?	i
CN(Cc1ccco1)c1ncnc2ccc(-c3ccc4c(c3)OCCO4)cc12	i	nt	nt	nt	nt
OC(c1cc(-c2ccc(C(F)(F)F)cc2)nc(C(F)(F)F)c1)C1CCCCN1 (stereo unspecified)	i	i	?	?	22µM
Cc1ccc(-c2csc3nc(SCC(=O)Nc4ccc(Cl)c(C(=O)O)c4)[nH]c(=O)c23)cc1	i	i	i	?	i
CCOc1ccc(-c2c(C(=O)N/N=C(\C)c3ccco3)nnn2-c2nonc2N)cc1	i	i	i	?	i
Cc1ccc(-n2nnnc2SCC(=O)Nc2ccccc2N2CCCCC2)cc1C	i	i	i	9.2µM	i
COc1ccc(C(CC(=O)N2CCCC(C)C2)c2c(O)cc(OC)cc2OC)cc1 (stereo unspecified)	i	i	2µM	?	i
COc1cccc(Cn2c(=O)cnc3cnc(Oc4cccc(Cl)c4)nc32)c1	nt	i	i	nt	i
COC(=O)c1ccc(N2CCOCC2)c(NC(=O)c2cccnc2)c1	i	i	i	i	i
O=C(COC(=O)CNC(=O)C1CCCCC1)Nc1ccccc1Cl	i	nt	nt	?	nt
Cc1ccc(-c2sc(-c3ccccc3)nc2CC(=O)Nc2ccccc2F)cc1	i	i	?	i	5µM
Cc1[nH]n(C(N)=S)c(=O)c1N=Nc1cccc([N+](=O)[O-])c1C	i	i	nt	?	nt
O=C(CCN1CCC(c2ccccc2)C1)c1cccs1 (stereo unspecified)	i	i	?	i	?
COc1ccccc1N1CCN(CC(O)COc2ccc(S(=O)(=O)N3CCOCC3)cc2)CC1 (stereo unspecified)	i	i	i	10.3µM	i
COc1ccc(/C=C/c2cc(C(=O)O)c3ccccc3n2)cc1	i	i	1.1µM	?	1.4µM
COc1cc(CN(C)c2ccc(S(=O)(=O)N3CCCC3)cn2)ccc1OC(F)F	i	nt	nt	?	nt
COc1cc(OC)c(NC(=O)Cn2cnc3sc(C)c(S(=O)(=O)N4CCOCC4)c3c2=O)cc1Cl	-97.2	i	i	i	i
Cc1ccccc1NC(=S)NCc1ccco1	i	i	13µM	i	?
N#Cc1ccc(OCC(=O)N2CCCC2=O)cc1	i	nt	nt	i	nt
O=C(Oc1cccc2cccnc12)c1cccs1	i	i	1.6µM	i	2.8µM
COc1cc(COc2cc(N)c(Cl)cc2C(=O)CCC2CCN(CCNS(C)(=O)=O)CC2)cc(OC)c1	nt	i	16µM	nt	16µM
Cc1cnc(CNc2ncncc2-c2c(C)noc2C)cn1	nt	i	i	nt	i
Cc1cccc(NC(=S)NCCc2ccccc2)c1C	i	i	3.5µM	i	5µM
CCOC(=O)c1c(NC(=O)CSc2ncnc3ccccc23)sc(C)c1C	i	i	i	12µM	i
CCCCC(=O)Nc1nnnn1CCC	i	i	14µM	i	?
COC(=O)CN1C(c2ccccc2)=Nc2ccc(Cl)cc2C1c1ccccc1 (stereo unspecified)	i	i	12.6µM	?	i
CCCC[C@@H]1C[C@H]1C(NC(=O)c1cccs1)c1ccc(Cl)cc1 (stereo partly specified)	nt	i	?	nt	?
Cc1cc(/C=N/NC(=O)C(O)(c2ccccc2)c2ccccc2)c(C)n1-c1cccc(C(=O)O)c1	i	i	i	i	i
COc1ccc(S(=O)(=O)N2CCOCC2)cc1NC(=O)c1ccccc1C	i	nt	i	i	i
